Measurements: PubChem BioAssay
Calls of active or inactive are those of the source.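 How the source made its calls, unless noted: active means response below a set limit, under 55% cells CD8-positive and vesicle-bound, and CD8 cells' 90th-percentile brightness under 279; inactive means the rest.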

Key:
[1] = inhibitors of CD8+ T cell-vesicle binding, pilot screen, LFA-1/ICAM-1 modulator project, MLPCN validation set, flow cytometry (AID 2523); settings: 2C mouse CD8+ T cells, at 7 µM, stronger effect = lower value; double positive events: measured here: CD8+/vesicle+ event percentage;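 on vesicle binding response: mean PE anti-B7-1 fluorescence of CD8+ cells relative to row control; 100% = QL9-loaded vesicles with DMSO vehicle in the same plate row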
[2] = target: Integrin beta-1 (Homo sapiens) + Integrin alpha-4 (Homo sapiens) (UniProt P13612+P05556); experiment: inhibition of HUTS-21 binding to VLA-4, pilot screen, VLA-4 allosteric modulator project, U937 cells, HUTS-21 mAb, flow cytometry, validation set (AID 2674;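 active means inhibition above 50%, about 3 SD of the validation set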;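 further: antibody binding induced by the VLA-4 ligand LDV present at three times its Kd; 0% = LDV ligand with antibody and no compound and 100% = antibody without LDV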); settings: HUTS-21 LIBS mAb binding, at 6.7 µM, stronger effect = higher value, binding induced by LDV ligand
Chain of Integrin beta-1 (Homo sapiens) + Integrin alpha-4 (Homo sapiens) (P05556 whole entry, looked up): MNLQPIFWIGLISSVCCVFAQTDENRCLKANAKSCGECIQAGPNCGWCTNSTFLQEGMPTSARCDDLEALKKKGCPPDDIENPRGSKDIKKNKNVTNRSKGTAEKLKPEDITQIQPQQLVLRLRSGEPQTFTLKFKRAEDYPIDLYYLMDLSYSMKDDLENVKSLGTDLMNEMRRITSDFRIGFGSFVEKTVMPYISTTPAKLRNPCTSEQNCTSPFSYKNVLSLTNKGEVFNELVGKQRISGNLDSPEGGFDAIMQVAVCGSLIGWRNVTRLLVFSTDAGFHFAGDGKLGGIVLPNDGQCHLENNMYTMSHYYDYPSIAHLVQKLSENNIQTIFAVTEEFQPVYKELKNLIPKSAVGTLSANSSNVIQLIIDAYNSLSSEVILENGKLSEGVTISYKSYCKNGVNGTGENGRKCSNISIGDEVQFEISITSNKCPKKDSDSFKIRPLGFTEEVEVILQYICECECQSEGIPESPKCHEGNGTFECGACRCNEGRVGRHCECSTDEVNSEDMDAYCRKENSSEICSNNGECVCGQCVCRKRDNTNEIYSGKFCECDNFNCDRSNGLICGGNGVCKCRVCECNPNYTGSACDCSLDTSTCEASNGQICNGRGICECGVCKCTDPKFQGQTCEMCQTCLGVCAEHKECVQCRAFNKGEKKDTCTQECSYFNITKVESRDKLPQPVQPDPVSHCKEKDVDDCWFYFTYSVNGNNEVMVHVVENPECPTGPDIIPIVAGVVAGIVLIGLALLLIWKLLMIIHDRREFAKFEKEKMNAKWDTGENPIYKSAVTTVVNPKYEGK
Chain of Integrin beta-1 (Homo sapiens) + Integrin alpha-4 (Homo sapiens) (P13612 whole entry, looked up): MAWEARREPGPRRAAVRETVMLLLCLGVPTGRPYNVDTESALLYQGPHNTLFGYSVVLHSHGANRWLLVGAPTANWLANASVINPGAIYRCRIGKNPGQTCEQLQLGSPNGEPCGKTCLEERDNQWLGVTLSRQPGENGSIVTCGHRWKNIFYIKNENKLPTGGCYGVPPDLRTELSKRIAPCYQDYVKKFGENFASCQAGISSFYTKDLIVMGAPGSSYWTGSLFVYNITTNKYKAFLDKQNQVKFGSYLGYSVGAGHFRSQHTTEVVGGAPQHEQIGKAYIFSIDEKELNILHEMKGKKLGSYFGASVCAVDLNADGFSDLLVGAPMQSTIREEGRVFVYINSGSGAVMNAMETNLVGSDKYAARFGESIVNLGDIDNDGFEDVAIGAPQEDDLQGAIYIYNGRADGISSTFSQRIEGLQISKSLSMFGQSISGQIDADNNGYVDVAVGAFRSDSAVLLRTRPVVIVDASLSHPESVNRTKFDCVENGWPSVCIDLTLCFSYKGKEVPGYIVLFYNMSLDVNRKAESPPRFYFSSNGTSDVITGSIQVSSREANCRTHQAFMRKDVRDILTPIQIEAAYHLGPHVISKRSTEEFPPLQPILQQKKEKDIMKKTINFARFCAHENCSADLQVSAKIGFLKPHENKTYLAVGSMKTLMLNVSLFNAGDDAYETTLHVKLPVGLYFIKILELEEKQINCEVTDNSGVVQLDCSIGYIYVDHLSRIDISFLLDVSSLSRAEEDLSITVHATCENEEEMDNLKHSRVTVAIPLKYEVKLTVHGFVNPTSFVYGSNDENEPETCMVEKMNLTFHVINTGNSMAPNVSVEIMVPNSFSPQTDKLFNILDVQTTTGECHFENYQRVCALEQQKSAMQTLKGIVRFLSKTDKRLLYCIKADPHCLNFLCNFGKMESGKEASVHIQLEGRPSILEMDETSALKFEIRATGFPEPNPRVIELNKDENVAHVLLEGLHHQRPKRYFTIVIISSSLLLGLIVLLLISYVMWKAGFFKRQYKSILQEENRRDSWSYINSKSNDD

[3] = superoxide lowering in aged yeast cells, pilot screen, validation compound set (AID 2706;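 active means superoxide response below 65% of plate, a cut near 3 SD across the whole screen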;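 further: yeast exposed to compound for one week at 30 degrees C before staining; 100% = mean of all compound wells on the same plate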); settings: S. cerevisiae aging, superoxide DHE fluorescence; at 10 µM, stronger effect = lower value
[4] = target: Beta-adrenergic receptor kinase 1 (Homo sapiens) (UniProt P25098); experiment: GRK2 binders displacing RNA aptamer, biochemical, validation, human GRK2, bead flow cytometry (AID 488806;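 active means aptamer binding inhibition above 30%, about 3 SD of noise from non-fluorescent compounds; inactive means inhibition at or below 30%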); settings: bead-bound GRK2, FAM-aptamer displacement, at 10 µM, stronger effect = higher value
Chain of Beta-adrenergic receptor kinase 1 (Homo sapiens) (P25098 whole entry, looked up): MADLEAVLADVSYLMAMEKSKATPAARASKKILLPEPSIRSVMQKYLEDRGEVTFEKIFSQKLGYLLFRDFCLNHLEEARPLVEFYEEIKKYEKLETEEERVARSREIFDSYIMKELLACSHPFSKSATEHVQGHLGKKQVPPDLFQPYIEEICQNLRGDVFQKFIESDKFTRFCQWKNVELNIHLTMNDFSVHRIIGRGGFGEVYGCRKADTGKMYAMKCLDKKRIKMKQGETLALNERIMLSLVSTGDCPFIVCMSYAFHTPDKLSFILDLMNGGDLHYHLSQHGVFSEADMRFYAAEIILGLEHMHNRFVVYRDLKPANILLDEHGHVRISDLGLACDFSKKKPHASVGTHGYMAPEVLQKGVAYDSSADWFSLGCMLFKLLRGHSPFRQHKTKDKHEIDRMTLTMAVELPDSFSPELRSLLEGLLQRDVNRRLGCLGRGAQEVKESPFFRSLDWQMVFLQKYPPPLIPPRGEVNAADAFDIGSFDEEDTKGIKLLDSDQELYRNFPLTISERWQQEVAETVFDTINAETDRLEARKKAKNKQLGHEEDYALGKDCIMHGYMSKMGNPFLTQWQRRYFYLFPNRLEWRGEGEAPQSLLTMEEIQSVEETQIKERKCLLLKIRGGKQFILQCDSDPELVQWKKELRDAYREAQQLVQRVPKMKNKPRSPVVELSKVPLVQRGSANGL

[5] = target: AP-2 complex subunit beta (Homo sapiens) (UniProt P63010); experiment: inhibitors of arrestin peptide binding to AP2, pilot screen, biochemical, validation set, GST-AP2 beads, flow cytometry (AID 504541;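 active means inhibition above 54%, about 3 SD of non-fluorescent compounds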;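 further: AP2 carries R879A mutation and is captured from E. coli lysate; bead-bound FITC arrestin peptide fluorescence measuring arrestin peptide binding to AP2; 0% = DMSO wells and 100% = excess unlabeled arrestin peptide control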); settings: FITC arrestin peptide, at 10 µM, stronger effect = higher value, AP2 beta2 appendage fragment, R879A mutant
Chain of AP-2 complex subunit beta (Homo sapiens) (P63010 whole entry, looked up, the tested form may be a part, one chain of several): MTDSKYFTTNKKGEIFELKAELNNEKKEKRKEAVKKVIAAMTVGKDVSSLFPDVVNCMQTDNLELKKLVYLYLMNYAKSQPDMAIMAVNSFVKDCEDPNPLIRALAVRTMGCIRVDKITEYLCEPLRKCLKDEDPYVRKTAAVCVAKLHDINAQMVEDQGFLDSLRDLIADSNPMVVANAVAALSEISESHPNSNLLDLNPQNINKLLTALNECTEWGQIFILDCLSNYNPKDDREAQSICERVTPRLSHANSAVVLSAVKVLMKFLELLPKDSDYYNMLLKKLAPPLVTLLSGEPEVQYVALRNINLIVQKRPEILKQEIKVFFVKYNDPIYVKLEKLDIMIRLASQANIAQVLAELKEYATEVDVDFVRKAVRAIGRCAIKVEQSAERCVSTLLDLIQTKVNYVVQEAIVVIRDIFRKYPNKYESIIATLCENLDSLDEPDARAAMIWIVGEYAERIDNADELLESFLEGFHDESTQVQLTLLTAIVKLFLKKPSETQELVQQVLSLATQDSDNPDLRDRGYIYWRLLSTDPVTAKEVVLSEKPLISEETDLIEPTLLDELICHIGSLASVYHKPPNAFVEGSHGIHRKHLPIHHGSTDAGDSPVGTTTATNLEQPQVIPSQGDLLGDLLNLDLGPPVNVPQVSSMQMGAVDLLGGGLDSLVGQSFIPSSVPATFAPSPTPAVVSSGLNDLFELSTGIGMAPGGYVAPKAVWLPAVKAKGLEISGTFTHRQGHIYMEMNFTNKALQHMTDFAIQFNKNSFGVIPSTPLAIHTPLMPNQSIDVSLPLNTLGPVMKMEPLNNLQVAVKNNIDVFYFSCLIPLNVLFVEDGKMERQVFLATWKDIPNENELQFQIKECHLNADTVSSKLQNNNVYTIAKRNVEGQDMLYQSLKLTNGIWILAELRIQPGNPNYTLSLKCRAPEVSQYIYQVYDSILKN

[6] = yeast V-ATPase proton transport modulators, S. cerevisiae, pHLuorin, HTS validation (AID 504600; in the data active means response above about 15%;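 further: plate controls were DMSO for no effect and reference compound for full effect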); settings: S. cerevisiae pHLuorin cytosolic pH, at 10 µM, stronger effect = higher value
[7] = tested on: anti-desmoglein-3 scFv antibody binding to human DSG3; experiment: inhibitors of anti-DSG3 scFv binding to DSG3, pilot screen, biochemical, validation compound set, bead-based, flow cytometry (AID 588368;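 active means binding below the plate cutoff, the plate median minus 3 SD, with a reading above zero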;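 further: signal is the median channel fluorescence of bead-bound GFP antibody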); settings: Protein G beads, DSG3-Fc, scFv-GFP binding, at 10 µM, stronger effect = lower value
[8] = inhibitors of fungal efflux pumps CDR1, CDR2, MDR1, pilot screen, validation compound set, multiplex, phenotypic (AID 588506;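 active means efflux inhibition above 0.42, the validation set average plus 4 SD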;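 further: Nile Red retained in cells so higher fluorescence means more efflux inhibition; 0 = negative control wells and 1 = enniatin B 25 µM full block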); settings: S. cerevisiae pump-expressing triplex, Nile Red efflux flow cytometry; at 10 µM; stronger effect = higher value; the pumps come from Candida albicans
[9] = target: ATP-binding cassette sub-family B member 6 (Homo sapiens) (UniProt Q9NP58); experiment: ABCB6 transporter inhibitors, pilot screen, K562-ABCB6 cells, flow cytometry, validation set (AID 588550;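 active means inhibition above the screen-wide mean plus 3 SD, about 51%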;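 further: 0% = DMSO wells and 100% = benzethonium chloride 70 µM positive control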); settings: K562-ABCB6 porphyrin accumulation, 1 h, at 10 µM, stronger effect = higher value
Chain of ATP-binding cassette sub-family B member 6 (Homo sapiens) (Q9NP58 whole entry, looked up): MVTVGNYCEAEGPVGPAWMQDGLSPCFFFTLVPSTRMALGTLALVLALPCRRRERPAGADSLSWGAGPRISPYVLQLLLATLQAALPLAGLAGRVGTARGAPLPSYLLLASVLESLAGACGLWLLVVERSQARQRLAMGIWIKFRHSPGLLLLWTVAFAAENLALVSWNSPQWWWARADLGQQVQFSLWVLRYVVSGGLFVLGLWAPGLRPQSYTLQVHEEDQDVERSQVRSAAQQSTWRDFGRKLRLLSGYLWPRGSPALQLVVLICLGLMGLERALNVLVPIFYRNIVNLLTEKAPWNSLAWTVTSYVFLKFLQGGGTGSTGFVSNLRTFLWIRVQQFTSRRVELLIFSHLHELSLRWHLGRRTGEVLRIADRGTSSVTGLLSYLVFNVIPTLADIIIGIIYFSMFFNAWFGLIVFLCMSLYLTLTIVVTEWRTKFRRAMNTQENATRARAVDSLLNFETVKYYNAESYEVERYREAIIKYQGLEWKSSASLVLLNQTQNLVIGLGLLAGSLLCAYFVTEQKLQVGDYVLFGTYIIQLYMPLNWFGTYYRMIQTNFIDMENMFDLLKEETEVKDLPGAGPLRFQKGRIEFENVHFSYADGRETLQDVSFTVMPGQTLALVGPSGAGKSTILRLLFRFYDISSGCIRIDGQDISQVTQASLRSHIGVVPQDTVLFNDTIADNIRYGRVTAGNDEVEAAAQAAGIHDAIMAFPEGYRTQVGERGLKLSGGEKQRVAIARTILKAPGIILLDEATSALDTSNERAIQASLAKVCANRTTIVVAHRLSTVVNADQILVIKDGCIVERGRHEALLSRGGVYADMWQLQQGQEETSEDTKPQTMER

[10] = promoters of myeloid differentiation in arrested cells, primary screen, cell-based, GFP/MAC1 double positive, flow cytometry, validation set (AID 588685;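 active means differentiation response of at least 50%, scaled between solvent and reference control, from cells with both markers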;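 further: compound exposure lasts four days before antibody staining and flow analysis; 0% = DMSO wells and 100% = 5 µM fulvestrant positive control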); settings: ER-HoxA9 marrow cells, stronger effect = higher value, normalized: vehicle 0, fulvestrant 100

Structure (SMILES)	double positive events [1]	vesicle binding response [1]	inhibition [2]	superoxide response (% of plate) [3]	aptamer binding inhibition [4]	inhibition [5]	response [6]	binding (% of control) [7]	efflux inhibition (fraction of control) [8]	inhibition [9]	differentiation response [10]
O=C(CCNNC(=O)c1ccncc1)NCc1ccccc1	66.8%	184% (inactive)	18.4% (inactive)	101% (inactive)	-1% (inactive)	26.4% (inactive)	1.75% (inactive)	99% (inactive)	0.48 (active)	5% (inactive)	-24.4% (inactive)
Cc1cc(=O)oc(C)c1C(=O)NCCC(C)C	53.1%	150% (inactive)	-1.17% (inactive)	87.3% (inactive)	0% (inactive)	-9.02% (inactive)	7.71% (inactive)	102% (inactive)	0.37 (inactive)	15% (inactive)	32.1% (inactive)
Cc1c(OCC(=O)NC(Cc2c[nH]c3ccc(O)cc23)C(=O)O)ccc2c3c(c(=O)oc12)CCC3 (centres undefined)	51.4%	218% (inactive)	6.29% (inactive)	87.9% (inactive)	3% (inactive)	3.65% (inactive)	6.27% (inactive)	101% (inactive)	-0.5 (inactive)	11% (inactive)	-22.8% (inactive)
Cc1ccsc1/C=N\NC(=O)c1ccc2c(c1)OCO2	62.5%	183% (inactive)	10.9% (inactive)	97% (inactive)	3% (inactive)	11.1% (inactive)	1.01% (inactive)	99.5% (inactive)	-0.12 (inactive)	7% (inactive)	1.41% (inactive)
COc1ccc(C(=O)OCc2cc3cccc(C)c3[nH]c2=O)cc1	49.3%	163% (inactive)	5.36% (inactive)	112% (inactive)	0% (inactive)	8.12% (inactive)	-29% (inactive)	96.4% (inactive)	0.06 (inactive)	8% (inactive)	-29.3% (inactive)
COc1ccc(C(=O)/C=C/c2cc(C(=O)O)cc3c2OCOC3)c(O)c1	54.5%	202% (inactive)	-3.97% (inactive)	99.9% (inactive)	6% (inactive)	-2.5% (inactive)	-6.09% (inactive)	95.7% (inactive)	-0.43 (inactive)	0% (inactive)	-1.82% (inactive)
CCCCC[C@H](O)/C=C/[C@@H]1[C@@H](CCCCCCC(=O)O)[C@@H](O)C[C@H]1O	55.5%	114% (inactive)	5.36% (inactive)	104% (inactive)	2% (inactive)	-0.39% (inactive)	1.43% (inactive)	99.8% (inactive)	0.29 (inactive)	9% (inactive)	-26% (inactive)
COc1ccc(C2CNC(=O)C2)cc1OC1CCCC1 (centres undefined)	53.3%	151% (inactive)	-8.64% (inactive)	104% (inactive)	-6% (inactive)	23.8% (inactive)	-25.8% (inactive)	105% (inactive)	-0.12 (inactive)	7% (inactive)	-3.43% (inactive)
c1ccc2c(CC3=NCCN3)cccc2c1	49.4%	192% (inactive)	11.9% (inactive)	99% (inactive)	1% (inactive)	-1.38% (inactive)	1.28% (inactive)	96.2% (inactive)	-0.16 (inactive)	11% (inactive)	7.87% (inactive)
